Assay results reported in publication PMC5700166.

Assays:
Assay in all cases: protein-binding microarray (PBM); PBM: ~300 nM protein, 6 mM HEPES pH 7.8, 80 mM KCl, 0.5 mM EDTA, 0.5 mM EGTA, 6% glycerol, 35 ng/ul poly-dIdC, 1% milk, 1 h, room temperature; Ap Aiptasia and Nv Nematostella (sea anemones) / Co Capsaspora / Aq Amphimedon (sponge) / Dm Drosophila / Hu human; RHD is the Rel homology domain; high values mean tight binding
Conditions in all cases: dsDNA, one strand shown
GST-Ap-NF-kB RHD = molecular target: T1, GST-Ap-NF-kB RHD (Exaiptasia pallida (Aiptasia), UniProt A0A913YAJ5 2-422)
T1 sequence: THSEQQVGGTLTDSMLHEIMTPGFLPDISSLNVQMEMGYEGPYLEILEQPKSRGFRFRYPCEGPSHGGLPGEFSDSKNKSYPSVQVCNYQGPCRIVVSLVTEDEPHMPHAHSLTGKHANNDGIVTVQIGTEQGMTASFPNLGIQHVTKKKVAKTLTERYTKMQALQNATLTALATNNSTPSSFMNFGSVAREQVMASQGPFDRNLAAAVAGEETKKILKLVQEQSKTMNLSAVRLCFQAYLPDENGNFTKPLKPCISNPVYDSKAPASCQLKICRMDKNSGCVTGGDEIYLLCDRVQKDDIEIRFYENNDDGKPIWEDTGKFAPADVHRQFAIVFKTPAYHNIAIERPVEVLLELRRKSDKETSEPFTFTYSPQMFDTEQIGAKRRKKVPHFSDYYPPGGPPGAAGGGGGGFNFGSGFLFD

[1] = molecular target: T2, GST-Nv-NF-kB (Cys allele) (Nematostella vectensis, UniProt E5G601 2-411)
T2 sequence: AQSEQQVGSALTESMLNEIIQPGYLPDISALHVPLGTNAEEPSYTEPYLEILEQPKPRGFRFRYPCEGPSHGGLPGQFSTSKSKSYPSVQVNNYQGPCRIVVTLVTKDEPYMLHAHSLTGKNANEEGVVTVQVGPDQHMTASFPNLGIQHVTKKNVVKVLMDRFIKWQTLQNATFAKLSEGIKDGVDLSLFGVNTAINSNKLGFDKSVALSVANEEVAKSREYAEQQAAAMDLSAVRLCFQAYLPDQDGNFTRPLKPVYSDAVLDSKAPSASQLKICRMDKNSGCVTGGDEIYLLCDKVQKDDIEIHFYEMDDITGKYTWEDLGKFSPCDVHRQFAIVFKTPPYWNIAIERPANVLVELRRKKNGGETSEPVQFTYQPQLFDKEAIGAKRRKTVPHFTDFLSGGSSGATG

GST-Co-NF-kB = molecular target: T3, GST-Co-NF-kB (Capsaspora owczarzaki, UniProt F1ARL5 200-546)
T3 sequence: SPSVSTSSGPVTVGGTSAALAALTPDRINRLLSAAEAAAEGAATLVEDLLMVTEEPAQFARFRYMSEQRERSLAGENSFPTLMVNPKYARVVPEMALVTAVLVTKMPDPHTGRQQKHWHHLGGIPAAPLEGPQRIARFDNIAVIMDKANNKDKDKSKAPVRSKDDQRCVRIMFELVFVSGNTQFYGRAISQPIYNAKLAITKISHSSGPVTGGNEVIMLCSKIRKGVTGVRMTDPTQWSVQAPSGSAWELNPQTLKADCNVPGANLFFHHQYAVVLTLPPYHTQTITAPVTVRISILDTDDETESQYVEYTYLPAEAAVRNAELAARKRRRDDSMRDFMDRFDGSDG

GST-Dm-Relish = molecular target: T4, GST-Dm-Relish (Drosophila melanogaster, UniProt Q94527 99-473)
T4 sequence: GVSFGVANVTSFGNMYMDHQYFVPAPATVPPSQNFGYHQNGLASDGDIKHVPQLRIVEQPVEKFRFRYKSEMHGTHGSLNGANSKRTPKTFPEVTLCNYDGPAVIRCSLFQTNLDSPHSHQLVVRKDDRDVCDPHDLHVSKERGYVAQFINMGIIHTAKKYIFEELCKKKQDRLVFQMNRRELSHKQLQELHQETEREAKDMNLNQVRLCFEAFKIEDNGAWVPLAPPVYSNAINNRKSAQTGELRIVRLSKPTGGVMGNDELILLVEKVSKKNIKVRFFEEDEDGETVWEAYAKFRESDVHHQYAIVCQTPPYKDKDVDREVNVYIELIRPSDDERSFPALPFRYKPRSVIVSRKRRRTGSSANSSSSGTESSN

GST-Aq-NF-kB = molecular target: T5, GST-Aq-NF-kB (Amphimedon queenslandica, UniProt A9Y5G7 2-389)
T5 sequence: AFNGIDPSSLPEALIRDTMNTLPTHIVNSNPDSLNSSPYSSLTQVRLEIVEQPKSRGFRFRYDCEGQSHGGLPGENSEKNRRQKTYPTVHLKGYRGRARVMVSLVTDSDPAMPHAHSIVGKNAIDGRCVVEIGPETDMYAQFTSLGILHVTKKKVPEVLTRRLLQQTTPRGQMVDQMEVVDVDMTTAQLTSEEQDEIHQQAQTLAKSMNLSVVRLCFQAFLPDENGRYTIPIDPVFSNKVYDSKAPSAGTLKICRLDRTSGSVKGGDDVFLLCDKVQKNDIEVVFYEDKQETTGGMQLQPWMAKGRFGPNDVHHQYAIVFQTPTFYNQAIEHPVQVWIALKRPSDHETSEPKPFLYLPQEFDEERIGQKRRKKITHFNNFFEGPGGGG

Sequence	binding signal (GST-Ap-NF-kB RHD)	binding signal [1]	binding signal (GST-Co-NF-kB)	binding signal (GST-Dm-Relish)	binding signal (GST-Aq-NF-kB)
CCGATTAACATCACCCAACCCCCTGATGTTAATCGGGTCTTGATTCGCTTGACGCTGCTG	4.6 z-score	2.94 z-score	2.21 z-score	4.3 z-score	3.45 z-score
CCGATTAACATCAGGTATTCCCATGATGTTAATCGGGTCTTGATTCGCTTGACGCTGCTG	3.43 z-score	2.67 z-score	2.14 z-score	7.54 z-score	4.66 z-score
CCGATTAACATCAGGCACTCCCCTGATGTTAATCGGGTCTTGATTCGCTTGACGCTGCTG	4.75 z-score	3.18 z-score	2.45 z-score	3.63 z-score	4.71 z-score
CCGATTAACATCAGGCCATCCCCTGATGTTAATCGGGTCTTGATTCGCTTGACGCTGCTG	3.87 z-score	4.02 z-score	1.22 z-score	7.89 z-score	5.6 z-score
CCGATTAACATCAGGGAAATAACTGATGTTAATCGGGTCTTGATTCGCTTGACGCTGCTG	2.57 z-score	4.77 z-score	3.96 z-score	4.51 z-score	6.11 z-score
CCGATTAACATCAGGGATTTTCATGATGTTAATCGGGTCTTGATTCGCTTGACGCTGCTG	5.23 z-score	4.83 z-score	1.61 z-score	6.05 z-score	5.16 z-score
CCGATTAACATCACCACTTTCCCTGATGTTAATCGGGTCTTGATTCGCTTGACGCTGCTG	3.21 z-score	4.07 z-score	3.94 z-score	1.32 z-score	3.11 z-score
CCGATTAACATCACCAAAATCCCTGATGTTAATCGGGTCTTGATTCGCTTGACGCTGCTG	3.22 z-score	2.45 z-score	1.36 z-score	5.42 z-score	2.86 z-score
CCGATTAACATCAGGGGTAAAACTGATGTTAATCGGGTCTTGATTCGCTTGACGCTGCTG	2.3 z-score	1.97 z-score	6.26 z-score	1.85 z-score	2.73 z-score
CCGATTAACATCAGCACCCCCCCTGATGTTAATCGGGTCTTGATTCGCTTGACGCTGCTG	5.67 z-score	3.51 z-score	4.07 z-score	4.44 z-score	4.32 z-score
CCGATTAACATCACCCGTTTCCCTGATGTTAATCGGGTCTTGATTCGCTTGACGCTGCTG	2.8 z-score	3.24 z-score	3.33 z-score	1.19 z-score	3.03 z-score
CCGATTAACATCAGGGGGGGCACTGATGTTAATCGGGTCTTGATTCGCTTGACGCTGCTG	4.77 z-score	3.1 z-score	4.2 z-score	4.97 z-score	4.76 z-score
CCGATTAACATCAGGCTTTCCCATGATGTTAATCGGGTCTTGATTCGCTTGACGCTGCTG	1.49 z-score	2.94 z-score	2.07 z-score	2.07 z-score	2.88 z-score
CCGATTAACATCAATTTTCCCAATGATGTTAATCGGGTCTTGATTCGCTTGACGCTGCTG	1.98 z-score	3.86 z-score	3.99 z-score	1.29 z-score	2.61 z-score
